Test results reported in PubChem BioAssay (NCATS).
Inconclusive results are not listed. Active and inactive are the calls of the source. Unless noted, calls follow the shape of the dose curve; as a rule, active = well fitted curve in the direction sought with a large enough effect; inconclusive = small, poorly fitted or top-dose-only effect, or another doubt; inactive = no such curve, though single readings can be large; an effect the other way counts as inactive or inconclusive.

Experiments:
[1] = target: Rap guanine nucleotide exchange factor 3 (Homo sapiens) (UniProt O95398); test: Confirmatory qHTS for antagonist of cAMP-regulated guanine nucleotide exchange factor 3 (EPAC1) (AID 1645880); conditions: EPAC1 Rap1B-BODIPY-GDP exchange, fluorescence; activity, negative = inhibition: at 115 µM (top of the series); also: nearly all actives have a fitted effect of over 55% in size; also: potency is read from the fitted curve at half-maximal effect;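 as to activity, negative = inhibition: plate controls were DMSO only for no effect and full effect of the ATA control for full effect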
Outline: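 Nucleotide exchange uses 100 nM EPAC1, 250 nM RAP1B-BODIPY-GDP and 50 uM GDP, with compounds in a concentration-titration series. After 5 min at room temperature, fluorescence (480 nm ex/540 nm em) is read every 5 min for 30 min. Data are normalized to control ATA and DMSO.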

[2] = target: Rap guanine nucleotide exchange factor 3 (Homo sapiens) (UniProt O95398); test: Confirmatory qHTS for agonist of cAMP-regulated guanine nucleotide exchange factor 3 (EPAC1) (AID 1645881);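 also: EPAC1 catalysed release of BODIPY-GDP from Rap1B seen as fluorescence loss; 100% = effect of cAMP agonist control; nearly all actives have a fitted effect of over 75% in size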
[3] = target: Rap guanine nucleotide exchange factor 4 (Homo sapiens) (UniProt Q8WZA2); test: Confirmatory qHTS for agonist of cAMP-regulated guanine nucleotide exchange factor 4 (EPAC2) (AID 1645884);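 also: nucleotide exchange releases bodipy-GDP from Rap1 and this lowers its fluorescence; % is scaled to controls: 0 for no effect and ±100 for the full control effect; nearly all actives have a fitted effect of over 65% in size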
[4] = target: Rap guanine nucleotide exchange factor 4 (Homo sapiens) (UniProt Q8WZA2); test: Confirmatory qHTS for antagonist of cAMP-regulated guanine nucleotide exchange factor 4 (EPAC2) (AID 1645885); also: nearly all actives have a fitted effect of over 25% in size; also: potency is read from the fitted curve at half-maximal effect; as to activity change, negative = inhibition: % is scaled to controls: 0 for no effect and ±100 for the full control effect
[5] = target: Rap guanine nucleotide exchange factor 3 (Homo sapiens) (UniProt O95398); test: Counterscreen qHTS for antagonist of cAMP-regulated guanine nucleotide exchange factor 3 (EPAC1) (AID 1645888);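 also: fluorescence loss as bound BODIPY-GDP is released from Rap1B; % of control where 0% means no effect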
Outline: (§1)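 Rap1B–BODIPY-GDP (250 nM) with 50 uM GDP; compounds pin-transferred to 9.74 nM–152 uM final (activator) or from 7.32 nM upwards (inhibitor). Fluorescence Ex/Em 480/540 nm read at 5 and 30 min, then after adding cAMP or buffer, at room temperature.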

[6] = target: Rap guanine nucleotide exchange factor 3 (Homo sapiens) (UniProt O95398); test: Counterscreen qHTS for agonist of cAMP-regulated guanine nucleotide exchange factor 3 (EPAC1) (AID 1645889); also: % of control where 0% means no effect; nearly all actives have a fitted effect of over 40% in size
Outline: as §1

[7] = AP1 Signaling Pathway (AID 357; active = well fitted curve in either direction with a large enough effect, not every such curve was filed as active;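 also: ME-180 reporter cells stimulated with EGF at its EC50 level; % is scaled to controls: 0 for no effect and ±100 for the full control effect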); conditions: ME-180 (cervical carcinoma) AP-1-bla reporter, EGF-induced, beta-lactamase ratio, 5 h; at 7.69 µM (top of the series) unless noted
Outline: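 First, ME-180 AP-1-bla cells were cultured overnight at 37 °C in low-serum Opti-MEM. Next, titrated compounds with EC50 EGF were incubated 5 hours. Finally, CCF4 was added for 2.5 hours and the 460/530 nm ratio recorded.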

[8] = NFAT Signaling Pathway (AID 444; active = well fitted curve in either direction with a large enough effect, not every such curve was filed as active;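 also: carbachol stimulus at about its EC50 of 1 µM final; % is scaled to controls: 0 for no effect and ±100 for the full control effect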); conditions: Jurkat NFAT-bla M1, carbachol, beta-lactamase ratio, 5 h; at 7.69 µM (top of the series) unless noted
Outline: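 Jurkat cells with NFAT-driven β-lactamase reporter and co-expressed M1 receptor, stimulated with carbachol (final 1 uM, ~EC50), compound titration, 5 h at 37 °C. CCF4 loaded 1 h at RT; 460/530 nm ratio gave %activity and AC50.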

[9] = Stat Signaling Pathway (AID 446; active = well fitted curve in either direction with a large enough effect, not every such curve was filed as active;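 also: ME-180 cervical cancer cells given 40 pM IL-6 alongside compound; SIE-controlled beta-lactamase reporter measured as 460/530 nm FRET emission ratio; % is scaled to controls: 0 for no effect and ±100 for the full control effect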)
Outline: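 IL-6/STAT signaling read in ME-180 cells via an SIE beta-lactamase reporter. Stimulus was 40 pM IL-6 (its AC50) for 5 hrs, so both activation and inhibition register.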

Rap guanine nucleotide exchange factor 3 (Homo sapiens), sequence (O95398 whole entry, looked up): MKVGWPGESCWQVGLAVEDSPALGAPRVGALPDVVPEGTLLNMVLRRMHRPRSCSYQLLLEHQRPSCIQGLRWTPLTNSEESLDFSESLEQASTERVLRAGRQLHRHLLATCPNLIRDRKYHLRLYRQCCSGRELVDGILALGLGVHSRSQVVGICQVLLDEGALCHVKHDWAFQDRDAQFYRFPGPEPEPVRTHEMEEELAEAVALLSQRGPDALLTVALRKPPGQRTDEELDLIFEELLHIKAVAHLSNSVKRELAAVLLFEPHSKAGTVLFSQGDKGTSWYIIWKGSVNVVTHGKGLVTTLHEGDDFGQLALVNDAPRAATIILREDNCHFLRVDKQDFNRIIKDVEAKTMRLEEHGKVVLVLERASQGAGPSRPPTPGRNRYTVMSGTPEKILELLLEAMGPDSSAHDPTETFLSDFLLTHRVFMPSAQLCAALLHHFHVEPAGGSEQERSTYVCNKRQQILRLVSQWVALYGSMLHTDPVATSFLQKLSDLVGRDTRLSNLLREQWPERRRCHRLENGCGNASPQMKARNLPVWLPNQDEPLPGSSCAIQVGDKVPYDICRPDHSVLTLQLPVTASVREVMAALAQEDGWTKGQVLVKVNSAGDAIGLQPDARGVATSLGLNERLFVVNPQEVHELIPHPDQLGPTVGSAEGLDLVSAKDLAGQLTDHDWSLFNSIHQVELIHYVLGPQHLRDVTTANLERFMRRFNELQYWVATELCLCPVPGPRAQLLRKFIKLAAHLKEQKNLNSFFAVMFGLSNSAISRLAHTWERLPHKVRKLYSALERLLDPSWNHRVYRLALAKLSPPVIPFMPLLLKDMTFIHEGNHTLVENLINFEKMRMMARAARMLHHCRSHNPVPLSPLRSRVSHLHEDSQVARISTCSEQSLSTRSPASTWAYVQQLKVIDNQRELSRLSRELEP
Rap guanine nucleotide exchange factor 4 (Homo sapiens), sequence (Q8WZA2 whole entry, looked up): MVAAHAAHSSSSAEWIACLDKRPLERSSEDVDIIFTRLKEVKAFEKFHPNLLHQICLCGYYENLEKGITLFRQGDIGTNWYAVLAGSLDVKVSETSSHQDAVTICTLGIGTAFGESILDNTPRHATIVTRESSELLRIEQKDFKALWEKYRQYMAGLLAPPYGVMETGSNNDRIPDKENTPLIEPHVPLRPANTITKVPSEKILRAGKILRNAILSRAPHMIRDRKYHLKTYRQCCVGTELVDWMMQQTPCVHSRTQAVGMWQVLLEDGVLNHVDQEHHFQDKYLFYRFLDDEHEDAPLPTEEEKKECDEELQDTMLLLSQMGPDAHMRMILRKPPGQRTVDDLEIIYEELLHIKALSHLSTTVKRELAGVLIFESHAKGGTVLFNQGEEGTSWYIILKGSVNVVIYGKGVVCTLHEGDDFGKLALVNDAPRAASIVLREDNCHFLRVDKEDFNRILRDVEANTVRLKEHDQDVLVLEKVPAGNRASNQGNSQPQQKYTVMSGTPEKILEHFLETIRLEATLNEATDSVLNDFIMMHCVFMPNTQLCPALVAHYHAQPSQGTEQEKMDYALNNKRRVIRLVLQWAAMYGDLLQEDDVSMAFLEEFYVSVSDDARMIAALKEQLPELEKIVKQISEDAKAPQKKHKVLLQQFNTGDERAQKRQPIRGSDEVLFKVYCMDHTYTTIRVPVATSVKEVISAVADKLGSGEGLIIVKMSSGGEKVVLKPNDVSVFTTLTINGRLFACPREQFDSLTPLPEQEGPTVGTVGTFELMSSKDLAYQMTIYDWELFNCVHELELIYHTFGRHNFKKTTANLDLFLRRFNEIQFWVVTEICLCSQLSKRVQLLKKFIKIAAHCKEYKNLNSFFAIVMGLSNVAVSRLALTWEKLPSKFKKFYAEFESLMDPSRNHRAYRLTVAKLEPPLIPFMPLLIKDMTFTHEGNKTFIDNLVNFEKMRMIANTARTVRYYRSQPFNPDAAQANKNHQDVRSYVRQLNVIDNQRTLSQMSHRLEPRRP

Cc1onc(-c2c(Cl)cccc2Cl)c1COC(=O)c1ccc(Cl)cc1
inactive: Potency [1] | Potency [2] | Potency [3] | Potency [4] | Potency [5] | Potency [6]

CCc1nnc(NS(=O)(=O)c2ccc(NCc3cc(Cl)ccc3O)cc2)s1
active: Potency [1] 39.8 µM
inactive: Potency [2] | activation [3] -0.696% [at 17.1 µM, percent relative to cAMP agonist control] | Potency [4] | activity change, negative = inhibition [5] -8.7% [at 30.8 µM] | activation [6] 11.7% [at 30.8 µM]

O=C1NC(=S)S/C1=C\c1ccc(SCc2ccccc2)o1
active: Potency [1] 21.3 µM
inactive: Potency [2] | Potency [3] | Potency [4] | Potency [5] | Potency [6]

Cc1ccc(N=Cc2cc(Cc3ccccc3Cl)cc([N+](=O)[O-])c2O)c(O)c1
inactive: Potency [2] | Potency [3] | Potency [4] | Potency [5] | Potency [6]
active: Potency [1] 10.7 µM

CCOC(=O)c1cc(-c2nnc(SCC(=O)Nc3ccc(F)cc3)o2)c(C)nc1C
inactive: Potency [1] | Potency [2] | Potency [3] | Potency [4] | Potency [5] | Potency [6]

COc1cnc(-c2ccccc2)c(-c2ccccc2)n1
inactive: Potency [1] | Potency [2] | activation [3] 7.78% [at 17.1 µM, percent relative to cAMP agonist control] | Potency [4] | activity change, negative = inhibition [5] -6.36% [at 30.8 µM] | activation [6] -4.28% [at 30.8 µM]

CC1=NOC(=O)/C1=C\c1ccc(-c2ccccc2Br)o1
active: Potency [1] 21.3 µM
inactive: Potency [2] | Potency [3] | Potency [4] | Potency [5] | Potency [6]

O=C(c1ccccc1)c1coc2ccc(O)c(Cl)c12
inactive: Potency [1] | Potency [2] | activation [3] 4.32% [at 17.1 µM, percent relative to cAMP agonist control] | Potency [4] | activity change, negative = inhibition [5] -20.3% [at 30.8 µM] | activation [6] 44.7% [at 30.8 µM]

CCc1ccc(NC(=O)CSc2nc(-c3ccccc3)c(C#N)c(=O)[nH]2)cc1
inactive: Potency [2] | Potency [3] | outcome [4] inactive [at 12.7 µM] | Potency [5] | Potency [6]
active: Potency [1] 75.7 µM

COc1cc(/C=C(\C#N)c2nc3ccc(C)cc3[nH]2)cc([N+](=O)[O-])c1O
inactive: Potency [2] | Potency [3] | Potency [5] | Potency [6]
active: Potency [1] 33.8 µM | Potency [4] 75.7 µM

COc1ccc(-c2cc3c(c4c2ccn4C)C2CCC3O2)cc1OC (stereo not drawn)
inactive: Potency [1] | Potency [2] | activation [3] 6.95% [at 17.1 µM, percent relative to cAMP agonist control] | Potency [4] | activity change, negative = inhibition [5] 9.79% [at 30.8 µM] | activation [6] 10.3% [at 30.8 µM]

COC(=O)c1cc(NC(=O)CC2SCCNC2=O)cc(C(=O)OC)c1 (stereo not drawn)
inactive: Potency [1] | Potency [2] | activation [3] 4.81% [at 17.1 µM, percent relative to cAMP agonist control] | Potency [4] | activity change, negative = inhibition [5] 6.38% [at 30.8 µM] | activation [6] 0.776% [at 30.8 µM]

COc1cccc(CN(C)CC(=O)Nc2c(C)cccc2C(C)C)c1
inactive: Potency [1] | Potency [2] | activation [3] 9.26% [at 17.1 µM, percent relative to cAMP agonist control] | Potency [4] | activity change, negative = inhibition [5] -8.13% [at 30.8 µM] | activation [6] 14.6% [at 30.8 µM]

COc1cccc(-n2ccn(CC(=O)NCc3ccc(C)cc3)c(=O)c2=O)c1
inactive: Potency [1] | Potency [2] | Potency [3] | Potency [4] | Potency [5] | Potency [6]

CN(CC(=O)Nc1ccccc1Sc1ccccc1)C1CCCCC1
inactive: Potency [1] | Potency [2] | Potency [3] | Potency [4] | Potency [5] | Potency [6]

CCN1CCN(c2ccc(S(=O)(=O)N3CCOCC3)cc2NC(=O)c2cc(Cl)nc3ccccc23)CC1
inactive: Potency [1] | Potency [2] | activation [3] 4.04% [at 17.1 µM, percent relative to cAMP agonist control] | Potency [4] | activity change, negative = inhibition [5] 7.51% [at 30.8 µM] | activation [6] 5.03% [at 30.8 µM]

O=C(CCCOc1ccccc1)Nc1ccc(Cl)cn1
inactive: Potency [1] | Potency [2] | Potency [3] | Potency [4] | Potency [5] | Potency [6]

COc1cc(/C=C2\SC(=S)N(CC(=O)O)C2=O)ccc1OS(=O)(=O)c1ccc(C)cc1
active: Potency [1] 23.9 µM
inactive: Potency [2] | Potency [3] | Potency [4] | Potency [5] | Potency [6]

COC(=O)c1cc(Br)c(=O)n(Cc2ccc3c(c2)OCO3)c1
inactive: activity change, negative = inhibition [7] -2.94% [at 17.2 µM] | activity change, negative = inhibition [8] 2.18% [at 17.2 µM] | outcome [9] | Potency [1] | Potency [2] | activation [3] -3.61% [at 17.1 µM, percent relative to cAMP agonist control] | Potency [4] | activity change, negative = inhibition [5] 5.45% [at 30.8 µM] | activation [6] 2.16% [at 30.8 µM]

COc1cccc(C(=O)NC(=S)N2c3ccccc3CC2C)c1OC (stereo not drawn)
inactive: Potency [1] | Potency [2] | activation [3] 5.75% [at 17.1 µM, percent relative to cAMP agonist control] | Potency [4] | activity change, negative = inhibition [5] -1.25% [at 30.8 µM] | activation [6] 14.2% [at 30.8 µM]
